# Laboratory results as given in publication PMC11062922 (Nature Chemical Biology, 2023).
# Like-named read-outs stand apart in the source and are kept apart here.
# Columns and labels:
# Set-up in all cases: species or system human, MV4-11 + K-562 + COLO205 + SK-N-BE2 + OVCAR-8
# AKT3 = conditions: read-out: apparent Kd, n = 1
# COX5A = conditions: read-out: apparent Kd; compound concentrations: 100 nM and 1000 nM (sheet 'Samples'), CATDS: 0.36000634537809301; n = 1
# MAPKAPK2 = conditions: read-out: apparent Kd; compound concentrations: 100 nM and 1000 nM (sheet 'Samples'), CATDS: 0.330960581513286; n = 1
# DCTPP1 = conditions: read-out: apparent Kd; compound concentrations:100 nM and 1000 nM (sheet 'Samples'); n = 1
# NQO1 = conditions: read-out: apparent Kd; compound concentrations:100 nM and 1000 nM (sheet 'Samples'); n = 1
# PRKAG1 = conditions: read-out: apparent Kd; compound concentrations:100 nM and 1000 nM (sheet 'Samples'); n = 1
# ATM = conditions: read-out: apparent Kd, compound concentrations: 100 nM and 1000 nM (sheet 'Samples'), n = 1
# CDC42BPG = conditions: read-out: apparent Kd; compound concentrations: 100 nM and 1000 nM (sheet 'Samples'), CATDS: 0.370471808138506; n = 1
# AKT2 = conditions: read-out: apparent Kd, compound concentrations: 100 nM and 1000 nM (sheet 'Samples'), n = 1
# PIM2 = conditions: read-out: apparent Kd, n = 1
# MAP2K2 = conditions: read-out: apparent Kd; compound concentrations: 100 nM and 1000 nM (sheet 'Samples'), CATDS: 0.187838411723944; n = 1
# PLK1 = conditions: read-out: apparent Kd; compound concentrations: 100 nM and 1000 nM (sheet 'Samples'), CATDS: 0.29940463058405897; n = 1
# RIOK2 = conditions: read-out: apparent Kd, n = 1
# STK26 = conditions: read-out: apparent Kd; compound concentrations: 100 nM and 1000 nM (sheet 'Samples'), CATDS: 0.193816418498372; n = 1
# CDK16 = conditions: read-out: apparent Kd; compound concentrations:100 nM and 1000 nM (sheet 'Samples'); n = 1
# CDK17 = conditions: read-out: apparent Kd; compound concentrations:100 nM and 1000 nM (sheet 'Samples'); n = 1
# CDK6 = conditions: read-out: apparent Kd, n = 1
# CDK9 = conditions: read-out: apparent Kd; compound concentrations:100 nM and 1000 nM (sheet 'Samples'); n = 1
# CDKL5 = conditions: read-out: apparent Kd; compound concentrations:100 nM and 1000 nM (sheet 'Samples'); n = 1
# GSK3A = conditions: read-out: apparent Kd, n = 1
# GSK3B = conditions: read-out: apparent Kd, n = 1
# ICK = conditions: read-out: apparent Kd; compound concentrations:100 nM and 1000 nM (sheet 'Samples'); n = 1
# FLT4 = conditions: read-out: apparent Kd, compound concentrations: 100 nM and 1000 nM (sheet 'Samples'), n = 1
# RIPK2 = conditions: read-out: apparent Kd; compound concentrations: 100 nM and 1000 nM (sheet 'Samples'), CATDS: 0.39426216370123801; n = 1
# STK10 = conditions: read-out: apparent Kd, compound concentrations: 100 nM and 1000 nM (sheet 'Samples'), n = 1
# AURKA = conditions: read-out: apparent Kd; compound concentrations: 100 nM and 1000 nM (sheet 'Samples'), CATDS: 7.2357375689978506E-2; n = 1
# AURKB = conditions: read-out: apparent Kd; compound concentrations: 100 nM and 1000 nM (sheet 'Samples'), CATDS: 8.33802174361232E-2; n = 1
# BTK = conditions: read-out: apparent Kd; compound concentrations: 100 nM and 1000 nM (sheet 'Samples'), CATDS: 2.7906188232160099E-2; n = 1
# DDR1 = conditions: read-out: apparent Kd; compound concentrations: 100 nM and 1000 nM (sheet 'Samples'), CATDS: 3.3765649508464002E-2; n = 1
# DDR2 = conditions: read-out: apparent Kd; compound concentrations: 100 nM and 1000 nM (sheet 'Samples'), CATDS: 2.4811754642975199E-2; n = 1
# EPHA1 = conditions: read-out: apparent Kd; compound concentrations: 100 nM and 1000 nM (sheet 'Samples'), CATDS: 5.8966427250755599E-2; n = 1
# EPHA2 = conditions: read-out: apparent Kd; compound concentrations: 100 nM and 1000 nM (sheet 'Samples'), CATDS: 2.87381973097037E-2; n = 1
# EPHA5 = conditions: read-out: apparent Kd; compound concentrations: 100 nM and 1000 nM (sheet 'Samples'), CATDS: 2.6468271871748401E-2; n = 1
# EPHA7 = conditions: read-out: apparent Kd; compound concentrations: 100 nM and 1000 nM (sheet 'Samples'), CATDS: 2.4521911619802599E-2; n = 1
# EPHB1 = conditions: read-out: apparent Kd; compound concentrations: 100 nM and 1000 nM (sheet 'Samples'), CATDS: 4.12835328689228E-2; n = 1
# EPHB3 = conditions: read-out: apparent Kd; compound concentrations: 100 nM and 1000 nM (sheet 'Samples'), CATDS: 2.2990547954998001E-2; n = 1
# EPHB4 = conditions: read-out: apparent Kd; compound concentrations: 100 nM and 1000 nM (sheet 'Samples'), CATDS: 2.6241533264211699E-2; n = 1
# EPHB6 = conditions: read-out: apparent Kd; compound concentrations: 100 nM and 1000 nM (sheet 'Samples'), CATDS: 2.2781408813982901E-2; n = 1
# FGFR1 = conditions: read-out: apparent Kd; compound concentrations: 100 nM and 1000 nM (sheet 'Samples'), CATDS: 3.1616918928168397E-2; n = 1
# IRAK1 = conditions: read-out: apparent Kd; compound concentrations: 100 nM and 1000 nM (sheet 'Samples'), CATDS: 2.4333511791148201E-2; n = 1
# MAP3K5 = conditions: read-out: apparent Kd; compound concentrations: 100 nM and 1000 nM (sheet 'Samples'), CATDS: 2.5132787541446201E-2; n = 1
# MAP3K6 = conditions: read-out: apparent Kd; compound concentrations: 100 nM and 1000 nM (sheet 'Samples'), CATDS: 2.24428147169137E-2; n = 1
# PAK4 = conditions: read-out: apparent Kd; compound concentrations: 100 nM and 1000 nM (sheet 'Samples'), CATDS: 2.7893369435470699E-2; n = 1
# PDGFRB = conditions: read-out: apparent Kd; compound concentrations: 100 nM and 1000 nM (sheet 'Samples'), CATDS: 2.3035756841704998E-2; n = 1
# PLK4 = conditions: read-out: apparent Kd; compound concentrations: 100 nM and 1000 nM (sheet 'Samples'), CATDS: 9.4443768096787298E-2; n = 1
# PTK2 = conditions: read-out: apparent Kd; compound concentrations: 100 nM and 1000 nM (sheet 'Samples'), CATDS: 0.104516847999243; n = 1
# RET = conditions: read-out: apparent Kd; compound concentrations: 100 nM and 1000 nM (sheet 'Samples'), CATDS: 0.104878429822753; n = 1
# SLK = conditions: read-out: apparent Kd; compound concentrations: 100 nM and 1000 nM (sheet 'Samples'), CATDS: 2.57372154872102E-2; n = 1
# TEC = conditions: read-out: apparent Kd; compound concentrations: 100 nM and 1000 nM (sheet 'Samples'), CATDS: 3.46380925591862E-2; n = 1
# TGFBR1 = conditions: read-out: apparent Kd; compound concentrations: 100 nM and 1000 nM (sheet 'Samples'), CATDS: 3.4751131583425202E-2; n = 1
# TNK1 = conditions: read-out: apparent Kd; compound concentrations: 100 nM and 1000 nM (sheet 'Samples'), CATDS: 3.18258683294073E-2; n = 1
# MAP2K3 = conditions: read-out: apparent Kd; compound concentrations: 100 nM and 1000 nM (sheet 'Samples'), CATDS: 0.58030400025916395; n = 1
# [1] = compound concentrations:100 nM and 1000 nM (sheet 'Samples')
structure (smiles),measurement,setting,value
FC(F)(F)c1cccc(-c2nn3ncccc3c2-c2ccnc(Nc3ccc4c(c3)OCCO4)n2)c1 [GW827102X],potency estimated from few doses,"AKT3; compound concentrations: 100 nM and 1000 nM (sheet 'Samples'), CATDS: 0.31242547502762402",2070 nM
same,potency estimated from few doses,COX5A,1560 nM
same,potency estimated from few doses,MAPKAPK2,1830 nM
CC(C)NC(=O)N1CC[C@H](NC2=Nc3cc(F)ccc3N(CC(F)F)c3ccc(Cl)cc32)C1 [NVS-PAK1-1],potency estimated from few doses,AKT3; [1],1760 nM
same,potency estimated from few doses,DCTPP1,2220 nM
same,potency estimated from few doses,NQO1,1340 nM
same,potency estimated from few doses,PRKAG1,1740 nM
CC(C)c1ccc(-c2cc(-c3c[nH]nc3-c3ccccn3)ccn2)cc1 [GW682841X],potency estimated from few doses,ATM; CATDS: 0.768793574743593,216 nM
same,potency estimated from few doses,CDC42BPG,1220 nM
Cc1ccc(C(=O)NC2CCCCC2)cc1-c1ccc(C(=O)NCC2CC2)cc1 [GW782907X],potency estimated from few doses,AKT2; CATDS: 0.479844173242639,1850 nM
same,potency estimated from few doses,"PIM2; compound concentrations: 100 nM and 1000 nM (sheet 'Samples'), CATDS: 0.52192336058926703",1560 nM
C[C@@H](Oc1cc(-n2cnc3ccc(NC(=O)NC(C)(C)C)cc32)sc1C(N)=O)c1ccccc1Cl [GSK346294A],potency estimated from few doses,AKT2; CATDS: 0.175578596413346,2320 nM
same,potency estimated from few doses,MAP2K2,1980 nM
same,potency estimated from few doses,PLK1,851 nM
same,potency estimated from few doses,"RIOK2; compound concentrations: 100 nM and 1000 nM (sheet 'Samples'), CATDS: 0.18243724402643599",2120 nM
same,potency estimated from few doses,STK26,1850 nM
CN1CCC(C(=O)Nc2n[nH]c3nc(-c4ccc(O)cc4)c(Br)cc23)CC1 [SB-732881],potency estimated from few doses,AKT3; [1],1640 nM
same,potency estimated from few doses,CDK16,565 nM
same,potency estimated from few doses,CDK17,914 nM
same,potency estimated from few doses,CDK6; [1],1480 nM
same,potency estimated from few doses,CDK9,400 nM
same,potency estimated from few doses,CDKL5,852 nM
same,potency estimated from few doses,GSK3A; [1],3.34 nM
same,potency estimated from few doses,GSK3B; [1],10.4 nM
same,potency estimated from few doses,ICK,1230 nM
same,potency estimated from few doses,PIM2; [1],1660 nM
same,potency estimated from few doses,RIOK2; [1],2210 nM
CCS(=O)(=O)c1ccc(OC)c(Nc2nccc(N(C)c3ccc4c(C)n[nH]c4c3)n2)c1.Cl [GW654652C],potency estimated from few doses,ATM; CATDS: 0.41438416433349501,228 nM
same,potency estimated from few doses,FLT4; CATDS: 0.192292703568538,1430 nM
same,potency estimated from few doses,RIPK2,249 nM
same,potency estimated from few doses,STK10; CATDS: 0.17094041462039,2280 nM
CC(=O)Nc1ccc2c(c1)C(c1ccccc1Cl)=Nc1c(n[nH]c1C)N2 [RO0281752-000],potency estimated from few doses,AURKA,151 nM
same,potency estimated from few doses,AURKB,121 nM
same,potency estimated from few doses,BTK,1080 nM
same,potency estimated from few doses,"CDK6; compound concentrations: 100 nM and 1000 nM (sheet 'Samples'), CATDS: 2.6039683989772199E-2",1320 nM
same,potency estimated from few doses,DDR1,658 nM
same,potency estimated from few doses,DDR2,1540 nM
same,potency estimated from few doses,EPHA1,213 nM
same,potency estimated from few doses,EPHA2,992 nM
same,potency estimated from few doses,EPHA5,1260 nM
same,potency estimated from few doses,EPHA7,1600 nM
same,potency estimated from few doses,EPHB1,421 nM
same,potency estimated from few doses,EPHB3,2020 nM
same,potency estimated from few doses,EPHB4,1290 nM
same,potency estimated from few doses,EPHB6,2090 nM
same,potency estimated from few doses,FGFR1,772 nM
same,potency estimated from few doses,FLT4; CATDS: 7.7146870041813295E-2,136 nM
same,potency estimated from few doses,"GSK3A; compound concentrations: 100 nM and 1000 nM (sheet 'Samples'), CATDS: 2.5407151234935001E-2",1430 nM
same,potency estimated from few doses,"GSK3B; compound concentrations: 100 nM and 1000 nM (sheet 'Samples'), CATDS: 2.45501369034281E-2",1600 nM
same,potency estimated from few doses,IRAK1,1650 nM
same,potency estimated from few doses,MAP3K5,1480 nM
same,potency estimated from few doses,MAP3K6,2220 nM
same,potency estimated from few doses,PAK4,1080 nM
same,potency estimated from few doses,PDGFRB,2000 nM
same,potency estimated from few doses,PLK4,100 nM
same,potency estimated from few doses,PTK2,86.4 nM
same,potency estimated from few doses,RET,86 nM
same,potency estimated from few doses,SLK,1370 nM
same,potency estimated from few doses,STK10; CATDS: 4.1679333810588297E-2,413 nM
same,potency estimated from few doses,TEC,620 nM
same,potency estimated from few doses,TGFBR1,615 nM
same,potency estimated from few doses,TNK1,760 nM
Cc1cnc(N)c(/C=C/c2cncc(C(=O)NCCc3ccc(Cl)cc3Cl)c2)c1.Cl [GSK190937A],potency estimated from few doses,ATM; CATDS: 1,186 nM
Nc1c(C(=O)c2ccc(C#CCN3CCOCC3)cc2)cnn1-c1ccc(F)cc1 [RO1153136-000],potency estimated from few doses,AKT2; CATDS: 0.43921962783060797,2590 nM
same,potency estimated from few doses,MAP2K3,1470 nM
